Experimental data published in PubChem BioAssay (NCATS).
Results filed as inconclusive are left out. Active and inactive are the calls of the source. Unless noted, calls come from the whole dose curve; as a rule, active = well fitted curve in the direction sought with a large enough effect; inconclusive = small, poorly fitted or top-dose-only effect, or another doubt; inactive = no such curve, though single readings can be large; an effect the other way counts as inactive or inconclusive.

Columns and labels:
[1] = target: Estrogen receptor (Homo sapiens) (UniProt P03372); assay: qHTS assay for small molecule antagonists of estrogen receptor alpha signaling (AID 588513; active = well fitted curve in the direction sought with a large enough effect in the signal ratio, with a control signal flat, not every such curve was filed as active; the % refers to the signal ratio; note: % is set by controls: 0 for no effect and ±100 for the full control effect)
Procedure, shortened: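 ER-alpha-UAS-bla GripTite HEK 293 cells in 2% charcoal/dextran-treated FBS medium; compounds titrated (1:2, duplicate), then stimulated with 0.5 nM 17-beta-estradiol for 18 h at 37C. CCF4 beta-lactamase fluorescence; Hill-fit IC50 and efficacy.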

[2] = target: Estrogen receptor (Homo sapiens) (UniProt P03372); assay: qHTS assay for small molecule agonists of estrogen receptor alpha signaling (AID 588514; calls by dose curve;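 note: 0% = vehicle only and 100% = reference agonist; nearly all actives have a fitted effect of over 70% in size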)
Procedure, shortened: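 Efficacy is expressed against 20 nM 17-beta-estradiol (100%) and DMSO basal (0%); EC50 from Hill equation. Assay: beta-lactamase reporter in ER-alpha-UAS-bla HEK 293 cells, 18 h compound incubation, CCF4 detection.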

[3] = qHTS assay for small molecule antagonists of peroxisome proliferator-activated receptor delta signaling (AID 588535; active = well fitted inhibition curve with a large enough effect in the signal ratio, with a control signal flat, not every such curve was filed as active; the % refers to the signal ratio;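 for max response: cells co-treated with a PPAR-delta agonist as stimulator during compound exposure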); details: HEK293T PPARd-UAS-bla, beta-lactamase FRET ratio, 18 h; 460 nm channel
Procedure, shortened: (§1)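 Titrations were run on PPAR-delta-UAS-bla HEK293T cells in charcoal/dextran-stripped serum, incubated 18 h at 37 C. CCF4 fluorescence (460/530 nm) after 2 h RT; Hill equation yields IC50 and maximal response.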

[4] = target: Peroxisome proliferator-activated receptor delta (Homo sapiens) (UniProt Q03181); assay: as above
Procedure, shortened: as §1

[5] = target: Vitamin D3 receptor (Homo sapiens) (UniProt P11473); assay: qHTS assay for small molecule agonists of vitamin D receptor signaling (AID 588543; calls by dose curve;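 note: 0% = DMSO basal and 100% = reference agonist control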)
Procedure, shortened: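 VDR-UAS-bla HEK293T cells, 2000/well, 2% charcoal-stripped FBS; compound titration 16 h at 37 C; CCF4 beta-lactamase ratio read. Normalized to 50 nM 1-alpha,25-dihydroxyvitamin D3 (100%) and DMSO; Hill fit gives EC50, efficacy.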

[6] = qHTS assay for small molecule agonists of retinoid X receptor alpha signaling (AID 588544; calls by dose curve;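 for activation: 0% = DMSO basal wells and 100% = reference agonist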); details: HEK293T RXRa-UAS-bla, beta-lactamase reporter, 18 h; 530 nm emission
[7] = target: Retinoic acid receptor RXR-alpha (Homo sapiens) (UniProt P19793); assay: as above
[8] = qHTS assay for small molecule antagonists of retinoid X receptor alpha signaling (AID 588546; active = well fitted inhibition curve with a large enough effect in the signal ratio, with a control signal flat, not every such curve was filed as active; the % refers to the signal ratio;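 note: cells stimulated with 9-cis-retinoic acid as agonist; % is set by controls: 0 for no effect and ±100 for the full control effect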); details: HEK293T RXRa-UAS-bla, beta-lactamase ratio, antagonist mode; measured here: W530 green channel, cytotoxicity proxy
Procedure, shortened: (§2)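 Beta-lactamase reporter inhibition, read as CCF4 fluorescence ratio (ex 405, em 460/530 nm) after 2 h at RT. HEK293T UAS-bla cells, 2500/well, were stimulated with 9-cis-RA at 500 or 100 nM final alongside test compound for 18 h at 37 C.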

[9] = target: Retinoic acid receptor RXR-alpha (Homo sapiens) (UniProt P19793); assay: as above; details: HEK293T RXRa-UAS-bla, beta-lactamase ratio, antagonist mode
Procedure, shortened: as §2

[10] = qHTS assay for small molecule activators of the p53 signaling pathway (AID 651743; active = well fitted activation curve with a large enough effect in the signal ratio, not every such curve was filed as active; the % refers to the signal ratio; note: series mostly up to about 92 µM; % of control where 0% means no effect); details: HCT-116 p53RE-bla, beta-lactamase FRET ratio, 16 h; activation: stronger effect = higher value
Procedure, shortened: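 After 16 hours compound treatment at 37 C, HCT-116 cells stably expressing p53RE-driven beta-lactamase were loaded with LiveBLAzer B/G FRET substrate for 2 hours at room temperature. Fluorescence intensity served as the p53 activation read-out.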

[11] = qHTS assay for small molecule activators of the nuclear factor-kappa B (NF-kB) signaling pathway (AID 651749; active = well fitted activation curve with a large enough effect in the signal ratio; the % refers to the signal ratio; note: series mostly up to about 77 µM; % of control where 0% means no effect); details: NF-kB-bla ME-180 cells, beta-lactamase FRET ratio, 16 h; activation: stronger effect = higher value
Procedure, shortened: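 Activation measured after 16 hr compound treatment at 37C, 5% CO2, of 2,000 ME-180 cells/well stably expressing an NF-kB response element–driven beta-lactamase reporter, via FRET-disruption fluorescence.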

[12] = qHTS assay for environmental chemicals that activate the Aryl hydrocarbon Receptor (AhR) signaling pathway (AID 651777); details: 1A2-DRE human hepatoma cells, luciferase, 24 h; activation: stronger effect = higher value; note: % of control where 0% means no effect; nearly all actives have a fitted effect of over 15% in size
Procedure, shortened: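 Human hepatoma 1A2-DRE cells stably carrying a DRE/CYP1A2 promoter–luciferase reporter, 1,200 cells/well, exposed to compound 24 hr at 37 C. Luciferase read by One-Glo luminescence after 30 min at room temperature; increased signal marks AhR activation.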

[13] = target: Peroxisome proliferator-activated receptor alpha (Homo sapiens) (UniProt Q07869); assay: qHTS assay for small molecule agonists of the peroxisome proliferator-activated receptor alpha (PPARalpha) signaling pathway (AID 651778); details: PathHunter PPARalpha complementation, chemiluminescence, 6 h; max response: stronger effect = higher value; note: % of control where 0% means no effect
Procedure, shortened: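 Chemiluminescence from complemented enzyme reported PPARalpha activation in cells after 6 hr of compound treatment at 37 C. The detection reagent was incubated for 60 min at room temperature, and compounds were scored as agonists.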

[14] = qHTS assay for small molecule agonists of the antioxidant response element (ARE) signaling pathway measured by Nrf2-dependant transcriptional activity - cell viability counter screen (AID 720653; active = well fitted curve in the direction sought with a large enough effect in the repeat runs; an effect the other way counts as inactive or inconclusive; note: % is set by controls: 0 for no effect and ±100 for the full control effect); details: ARE-bla HepG2 viability, CellTiter-Glo ATP luminescence, 16 h; max response: stronger effect = lower value
Procedure, shortened: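 Cytotoxicity counter screen: intracellular ATP quantified by CellTiter-Glo luminescence in the same ARE-bla HepG2 plates, after 16 h compound exposure and a 2 h beta-lactamase substrate step.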

[15] = qHTS assay for cell viability of HEK293 cells (AID 743288); details: ATP luminescence (CellTiter-Glo), 18 h; max response: stronger effect = lower value; note: % is set by controls: 0 for no effect and ±100 for the full control effect; nearly all actives have a fitted effect of over 50% in size
Procedure, shortened: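 Steps: plate 2,000 parental HEK293 cells per well; incubate ≥5 h, 37 C; add compounds in DMSO; incubate 18 h, 37 C; add CellTiter-Glo; wait 30 min at room temperature; read luminescence.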

[16] = qHTS assay for cell viability of the p53RE-bla HCT-116 cell line (AID 743292); note: % is set by controls: 0 for no effect and ±100 for the full control effect; nearly all actives have a fitted effect of over 55% in size
Procedure, shortened: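 CellSensor p53RE-bla HCT-116 cells (4,000/well) pre-incubated 5 h at 37 C, then exposed to compounds in DMSO for 16 h at 37 C. Viability read as ATP content by CellTiter-Glo luminescence after 30 min at room temperature.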

[17] = target: Nuclear receptor subfamily 1 group I member 2 (Rattus norvegicus) (UniProt Q9R1A7); assay: qHTS assay for small molecule activators of the rat pregnane X receptor (rPXR) signaling pathway (AID 651751; call rule not given here; note: 0% is about no effect); details: rPXR reporter cells, luciferase (One-Glo), 24 h
[18] = qHTS assay for small molecule activators of the human pregnane X receptor (PXR) signaling pathway (AID 720659; call rule not given here; note: 0% is about no effect)

Retinoic acid receptor RXR-alpha (Homo sapiens), sequence (P19793 whole entry, looked up): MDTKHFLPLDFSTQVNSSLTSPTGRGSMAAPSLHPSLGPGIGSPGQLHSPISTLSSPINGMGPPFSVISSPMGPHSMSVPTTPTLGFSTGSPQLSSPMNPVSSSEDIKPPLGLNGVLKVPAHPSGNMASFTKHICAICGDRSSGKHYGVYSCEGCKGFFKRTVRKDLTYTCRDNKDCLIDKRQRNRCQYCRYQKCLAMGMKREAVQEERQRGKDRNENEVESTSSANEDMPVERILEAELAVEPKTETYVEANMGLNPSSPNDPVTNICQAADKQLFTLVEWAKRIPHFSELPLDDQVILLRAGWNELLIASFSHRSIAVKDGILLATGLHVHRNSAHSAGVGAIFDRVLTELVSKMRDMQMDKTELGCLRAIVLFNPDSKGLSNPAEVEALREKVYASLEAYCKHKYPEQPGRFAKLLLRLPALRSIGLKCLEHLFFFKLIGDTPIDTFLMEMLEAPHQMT
Vitamin D3 receptor (Homo sapiens), sequence (P11473 whole entry, looked up): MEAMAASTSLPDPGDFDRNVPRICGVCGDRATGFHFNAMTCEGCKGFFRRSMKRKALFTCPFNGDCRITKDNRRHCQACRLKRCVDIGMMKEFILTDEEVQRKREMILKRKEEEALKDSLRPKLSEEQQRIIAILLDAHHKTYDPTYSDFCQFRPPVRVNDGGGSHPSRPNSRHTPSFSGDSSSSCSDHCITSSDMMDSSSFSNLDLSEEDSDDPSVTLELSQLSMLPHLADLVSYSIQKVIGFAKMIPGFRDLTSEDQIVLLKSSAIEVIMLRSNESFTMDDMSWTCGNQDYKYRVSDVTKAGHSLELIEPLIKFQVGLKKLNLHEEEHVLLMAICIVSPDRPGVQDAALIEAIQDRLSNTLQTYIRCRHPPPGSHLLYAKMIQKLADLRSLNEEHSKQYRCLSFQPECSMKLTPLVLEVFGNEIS
Peroxisome proliferator-activated receptor alpha (Homo sapiens), sequence (Q07869 whole entry, looked up): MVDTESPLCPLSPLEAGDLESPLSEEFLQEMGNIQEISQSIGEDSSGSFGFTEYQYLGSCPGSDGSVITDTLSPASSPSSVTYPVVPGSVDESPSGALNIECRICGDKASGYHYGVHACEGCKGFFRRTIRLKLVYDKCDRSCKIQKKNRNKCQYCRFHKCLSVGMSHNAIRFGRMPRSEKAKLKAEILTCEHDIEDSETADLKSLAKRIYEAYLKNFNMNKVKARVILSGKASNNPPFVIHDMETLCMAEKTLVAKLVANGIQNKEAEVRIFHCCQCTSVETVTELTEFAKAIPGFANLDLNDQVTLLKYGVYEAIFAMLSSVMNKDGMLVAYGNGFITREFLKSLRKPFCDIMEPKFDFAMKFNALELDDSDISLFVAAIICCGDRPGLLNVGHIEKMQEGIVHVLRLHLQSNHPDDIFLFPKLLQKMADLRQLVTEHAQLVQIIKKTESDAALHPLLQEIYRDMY
Nuclear receptor subfamily 1 group I member 2 (Rattus norvegicus), sequence (Q9R1A7 whole entry, looked up): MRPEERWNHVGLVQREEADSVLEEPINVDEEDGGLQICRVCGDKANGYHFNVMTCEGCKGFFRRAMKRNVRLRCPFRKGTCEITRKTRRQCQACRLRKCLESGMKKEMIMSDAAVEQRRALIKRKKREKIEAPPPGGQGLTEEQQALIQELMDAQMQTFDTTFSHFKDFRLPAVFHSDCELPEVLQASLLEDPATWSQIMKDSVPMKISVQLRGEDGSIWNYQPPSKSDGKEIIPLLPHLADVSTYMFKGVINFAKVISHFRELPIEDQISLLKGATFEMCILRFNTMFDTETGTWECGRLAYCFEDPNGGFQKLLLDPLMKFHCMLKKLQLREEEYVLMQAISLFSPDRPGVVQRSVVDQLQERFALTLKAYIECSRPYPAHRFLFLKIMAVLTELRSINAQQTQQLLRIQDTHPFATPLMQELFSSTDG
Peroxisome proliferator-activated receptor delta (Homo sapiens), sequence (Q03181 whole entry, looked up): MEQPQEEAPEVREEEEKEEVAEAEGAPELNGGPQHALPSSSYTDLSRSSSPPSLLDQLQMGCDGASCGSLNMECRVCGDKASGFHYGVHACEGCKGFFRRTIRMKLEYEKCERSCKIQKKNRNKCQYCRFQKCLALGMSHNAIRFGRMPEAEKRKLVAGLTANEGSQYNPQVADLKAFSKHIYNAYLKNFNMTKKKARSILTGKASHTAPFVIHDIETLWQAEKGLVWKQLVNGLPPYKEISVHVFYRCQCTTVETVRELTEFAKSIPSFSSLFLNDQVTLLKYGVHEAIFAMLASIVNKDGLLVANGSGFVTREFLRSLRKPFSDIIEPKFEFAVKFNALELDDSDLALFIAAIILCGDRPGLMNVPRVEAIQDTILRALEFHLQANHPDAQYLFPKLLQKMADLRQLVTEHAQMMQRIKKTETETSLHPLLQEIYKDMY
Estrogen receptor (Homo sapiens), sequence (P03372 whole entry, looked up): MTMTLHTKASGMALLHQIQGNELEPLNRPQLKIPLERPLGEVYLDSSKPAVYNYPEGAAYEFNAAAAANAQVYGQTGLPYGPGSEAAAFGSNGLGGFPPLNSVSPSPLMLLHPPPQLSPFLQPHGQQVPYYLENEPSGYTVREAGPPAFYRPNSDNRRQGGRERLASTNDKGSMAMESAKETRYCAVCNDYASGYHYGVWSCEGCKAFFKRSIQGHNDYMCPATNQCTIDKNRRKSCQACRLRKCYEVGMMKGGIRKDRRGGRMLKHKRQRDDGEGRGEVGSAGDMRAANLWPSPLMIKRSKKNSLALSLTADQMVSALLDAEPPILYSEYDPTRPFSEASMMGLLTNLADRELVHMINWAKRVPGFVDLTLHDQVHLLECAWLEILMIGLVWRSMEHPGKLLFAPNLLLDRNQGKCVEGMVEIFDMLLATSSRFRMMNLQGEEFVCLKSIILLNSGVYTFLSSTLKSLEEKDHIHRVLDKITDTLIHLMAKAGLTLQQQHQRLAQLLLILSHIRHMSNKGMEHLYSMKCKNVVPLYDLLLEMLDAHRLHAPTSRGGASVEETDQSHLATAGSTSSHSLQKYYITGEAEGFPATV

SMILES | Potency [1] | Potency [2] | max response [3] [%] | Potency [4] | outcome [5] | max response [6] [%] | Potency [7] | max response [8] [%] | max response [9] | activation [10] | activation [11] | activation [12] | max response [13] | max response [14] | max response [15] | Potency [16] | max response [17] | outcome [18]
CCCCCCCCCC(C)=O | inactive | inactive | 26.8 | inactive | inactive | -16.2 | inactive | -6.07 | -4.81% (inactive) | -2.23% (inactive) | 0.316% (inactive) | 0.0383% (inactive) | 0.198% (inactive) | -10.8% (inactive) | -5.17% (inactive) | inactive | -2.12% (inactive) | inactive
CCC/C(=N\OCC)C1=C(O)CC(O)(CC(C)S(=O)(=O)CC)CC1=O (stereo not drawn) | inactive | inactive | 9.67 | inactive | inactive | -16.2 | inactive | -7.24 | 3.08% (inactive) | -2.69% (inactive) | -2.79% (inactive) | 3.19% (inactive) | -0.0131% (inactive) | -10.1% (inactive) | -1.14% (inactive) | inactive | 2.09% (inactive) | inactive
CC(C)OC(=O)c1ccccc1C(=O)OC(C)C | inactive | inactive |  |  | inactive | -10.4 | inactive | -19.4 | -1.37% (inactive) |  | -2.02% (inactive) | 1.05% (inactive) | -0.635% (inactive) | 0.0901% (inactive) | -5.59% (inactive) | inactive | 2.54% (inactive) | inactive
O=c1[nH]c(=O)c2[nH]cnc2[nH]1 | inactive | inactive | -11.9 | inactive | inactive | -13.2 | inactive | -4.54 | -1.52% (inactive) | 4.14% (inactive) | -1.45% (inactive) | 0.87% (inactive) | -2.27% (inactive) | 0.287% (inactive) | -12.8% (inactive) | inactive | 0.842% (inactive) | inactive
Cn1c(=O)[nH]c(=O)n(C2CCC(O)CC2)c1=O (stereo not drawn) | inactive | inactive | 54.4 | inactive | inactive | -1.18 | inactive | -1.59 | -0.444% (inactive) | 2.9% (inactive) | -0.274% (inactive) | 1.88% (inactive) | -2.74% (inactive) | 7.46% (inactive) | -0.781% (inactive) | inactive | -2.03% (inactive) | inactive
CCCCCCCCCCCO | inactive | inactive | -7.63 | inactive | inactive | -10.8 | inactive |  |  | 1.01% (inactive) | 0.0542% (inactive) | -0.0375% (inactive) | 1.65% (inactive) | 3.39% (inactive) | 4.45% (inactive) | inactive | 2% (inactive) | 
CC1(C)[C@@H](C=C(Cl)Cl)[C@@H]1C(=O)OCc1cccc(Oc2ccccc2)c1 | inactive | inactive | -21.4 | inactive |  |  |  | -10.2 | -8.61% (inactive) | -0.529% (inactive) |  | -0.62% (inactive) | -0.645% (inactive) |  | -11.2% (inactive) | inactive |  | 
CCCCCCCCCCCCCCO | inactive | inactive |  |  | inactive | -4.48 | inactive | -1.57 | 6.98% (inactive) | -1.8% (inactive) | 0.681% (inactive) | 0.688% (inactive) | 6.84% (inactive) | 4.22% (inactive) | -0.0211% (inactive) | inactive | 0.238% (inactive) | inactive
Brc1ccc(Br)c(Br)c1 | inactive | inactive |  |  | inactive | 0.274 | inactive | -16.3 | -14.6% (inactive) | -2.82% (inactive) | -0.374% (inactive) | 2.73% (inactive) | -4.16% (inactive) | -18% (inactive) | -15.6% (inactive) | inactive | -1.74% (inactive) | inactive
CCc1cccc(C)c1N(C(=O)CS(=O)(=O)O)[C@@H](C)COC | inactive |  | 24.1 | inactive | inactive | -8.42 | inactive | 9.75 | -22.6% (inactive) | 3.16% (inactive) | -2.32% (inactive) | -0.669% (inactive) | -2.29% (inactive) | -5.93% (inactive) | -5.4% (inactive) | inactive | -5.94% (inactive) | inactive
Fc1ccc(Br)cc1 | inactive | inactive |  |  | inactive | 4.76 | inactive | -8.4 | 4.33% (inactive) | -1.54% (inactive) | 1.17% (inactive) | 2.85% (inactive) | -2.75% (inactive) | -9.66% (inactive) | -0.046% (inactive) | inactive | -1.72% (inactive) | inactive
OCCOCCOCCOCCO | inactive | inactive | -5.22 | inactive | inactive | 4.51 | inactive | -7.24 | -5.67% (inactive) | 0.49% (inactive) | -0.834% (inactive) | 2.06% (inactive) | -1.11% (inactive) |  | -2.22% (inactive) | inactive |  | 
